According to publication PMC4336329 (PLoS ONE, 2015):
Among all 310,000 compounds or so, about 2,200 (0.71%) showed an effect of 50% or more. The effect is printed as a negative number. The full list was thinned out, with strong results kept by preference.

Biological target: human ether-à-go-go-related gene (hERG) potassium channel (human, UniProt Q12809)
Assay: primary screen, population patch clamp on CHO cells stably expressing hERG; higher = less effect of the substance

Chain of human ether-à-go-go-related gene (hERG) potassium channel (Q12809 whole entry, looked up): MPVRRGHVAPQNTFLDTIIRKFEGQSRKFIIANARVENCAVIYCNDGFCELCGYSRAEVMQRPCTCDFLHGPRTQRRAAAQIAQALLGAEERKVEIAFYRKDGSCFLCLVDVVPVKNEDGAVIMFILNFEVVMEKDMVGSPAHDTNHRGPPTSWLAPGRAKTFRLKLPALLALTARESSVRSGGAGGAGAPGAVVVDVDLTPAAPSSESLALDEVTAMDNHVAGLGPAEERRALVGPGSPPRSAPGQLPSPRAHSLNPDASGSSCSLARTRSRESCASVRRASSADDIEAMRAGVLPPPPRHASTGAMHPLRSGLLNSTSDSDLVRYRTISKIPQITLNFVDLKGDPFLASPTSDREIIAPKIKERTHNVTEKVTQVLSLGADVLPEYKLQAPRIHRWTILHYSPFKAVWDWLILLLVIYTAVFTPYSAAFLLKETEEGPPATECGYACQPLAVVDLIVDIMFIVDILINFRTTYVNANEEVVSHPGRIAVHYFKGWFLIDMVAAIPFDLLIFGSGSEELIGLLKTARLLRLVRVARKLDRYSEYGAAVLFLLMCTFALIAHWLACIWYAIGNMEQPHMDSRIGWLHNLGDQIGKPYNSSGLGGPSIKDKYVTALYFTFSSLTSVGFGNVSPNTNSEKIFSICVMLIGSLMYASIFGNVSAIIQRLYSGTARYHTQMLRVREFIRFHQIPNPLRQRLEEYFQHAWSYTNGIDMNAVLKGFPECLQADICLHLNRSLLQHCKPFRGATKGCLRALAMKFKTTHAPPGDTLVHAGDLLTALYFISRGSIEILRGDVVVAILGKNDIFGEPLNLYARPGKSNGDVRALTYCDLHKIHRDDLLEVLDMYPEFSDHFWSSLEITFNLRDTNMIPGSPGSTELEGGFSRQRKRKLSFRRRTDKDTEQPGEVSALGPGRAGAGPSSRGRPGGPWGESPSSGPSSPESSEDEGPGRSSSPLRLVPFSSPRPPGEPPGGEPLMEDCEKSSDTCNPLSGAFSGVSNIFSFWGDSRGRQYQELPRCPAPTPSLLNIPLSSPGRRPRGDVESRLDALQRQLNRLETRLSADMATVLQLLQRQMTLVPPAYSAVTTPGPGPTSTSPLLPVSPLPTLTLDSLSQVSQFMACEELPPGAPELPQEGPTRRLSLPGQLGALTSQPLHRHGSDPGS

SMILES | hERG current change (%, negative = inhibition) at 1uM
COc1ccc(CN(C)CC(O)COC(c2ccccc2)c2ccccc2)c(OC)c1OC (centres unmarked) | -43.6%
CCCN(CCC)CCCNC(=S)Nc1ccc2nc(N3CCCC3)cc(C)c2c1 | -14.5%
Cc1ccc(OCC(O)CN2CCc3ccccc3C2)c(C)c1.Cl (centres unmarked) | -42.6%
CN1CCC(=O)N([C@H](CSc2ccccc2)c2ccccc2)CC1 | -46.4%
COCCNC(=O)C(OC(=O)c1cc2oc(C)cc2n1C)C(C)C (centres unmarked) | 7.23%
CNC(=O)c1cc2cc(OC)ccc2oc1=O | -4.3%
Cc1cccn2c(=O)c3cc(S(=O)(=O)c4ccc(Br)cc4)c(=N)n(C4CCCCC4)c3nc12 | 26%
CCOC(=O)C1(CCOc2ccccc2)CCN(Cc2ccc(O)c(OC)c2)CC1 | -69.9%
CC(C)CC(=O)Nc1ccc2oc(-c3cccnc3)nc2c1 | 15.3%
Cc1c(Cl)cccc1-c1ccc(C(=O)N2CCN(c3ccc([N+](=O)[O-])cc3)CC2)o1 | -1.98%
CCOC(=O)C1(C)Oc2ccc(S(=O)(=O)CC)cc2NC1=O (centres unmarked) | 16.3%
CCOC(=O)N1CCN(Cc2nc(N)nc(Nc3ccc(Oc4ccccc4)cc3)n2)CC1 | -36.8%
CCOCCCn1c(SCC(=O)NCc2ccco2)nc2c(sc3ccccc32)c1=O | 3.64%
CCC1(CC)C(=O)NC(=O)NC1=NCCc1c[nH]c2ccccc12 | 21.2%
CC(=O)c1ccc(N2CCN(C(=O)COc3ccccc3F)CC2)c(F)c1 | -11.1%
Cn1c(CC(=O)Nc2ccc(Cl)c(Cl)c2)nnc1SCC(=O)NCc1ccccc1 | 9.85%
CN1CCN(CC(=O)Nc2ccc(Cl)cc2C(=O)c2ccccc2)CC1 | -83.3%
Cc1ccccc1C(=O)Nc1ccnn1C1CCN(Cc2cnn(C)c2)CC1 | -1.26%
CCc1ccc(CN2CCC(Oc3ccc(C(=O)N4CCCC4)cc3)CC2)cc1 | -77.5%
COc1ccc(NC(=O)CN2CCN(CC(=O)Nc3ccc(OC)c(OC)c3)CC2)cc1 | -66.1%
CN1CCC(=O)N([C@H](COc2ccccc2)Cc2ccccc2)CC1 | -8.2%

SMILES | hERG current change (%, negative = inhibition) at 1uM
COc1ccccc1C(=O)Nc1ccnn1C1CCN(Cc2ccc3nonc3c2)CC1 | -61.8%
O=C(c1sc2cccc(F)c2c1Cl)N1CCN(c2ncccn2)CC1 | -65.4%
COc1cccc(CN2CC(C(=O)N3CCCC3)CCC2=O)c1 (centres unmarked) | 10.9%
O=C(c1ccc(C(F)(F)F)cc1)C1CCCN(Cc2ccncc2)C1 (centres unmarked) | -7.99%
O=C(NC1CCCN(Cc2ccc(Cl)cc2)C1)c1c(F)ccc(F)c1F (centres unmarked) | -55.4%
COc1ccc(NC(=O)CN2CCN(CC(=O)Nc3ccc4c(c3)OCO4)CC2)cc1 | -85.9%
CCOC(=O)NNC(=O)CCn1c2c(c3ccccc31)CCCC2 | 6.89%
CCc1ccc(CN2CCC(n3nccc3NC(=O)C3CCCC3)CC2)cc1 | -68.2%
Cc1ccc(NC2CCCN(C(=O)c3ccc(-n4ccnc4)cc3)C2)cc1C (centres unmarked) | -4.71%
O=C(c1ccc2c(=O)n(Cc3ccc(Cl)cc3)c(=S)[nH]c2c1)N1CCCC1 | 17%
CCCCNC(=S)NNC(=O)c1cc(C2CC2)nc2ccccc12 | 13.2%
Cc1cccn2c(=O)c3cc(C(=O)NCCN4CCOCC4)c(=N)n(CCCN4CCOCC4)c3nc12 | 16.7%
CCc1cc(C(=O)COc2ccc(F)cc2)c(O)cc1O | 5.76%
CCOc1cccc(C2/C(=C(/O)c3ccc4c(c3)CC(C)O4)C(=O)C(=O)N2Cc2cccnc2)c1 (centres unmarked) | 18.4%
COc1ccc2cc(C(=O)C3CCCN(Cc4cccc(C)n4)C3)ccc2c1 (centres unmarked) | 11.2%
Cc1cc(C(C)(C)C)ccc1OCCOCCN1CCCC1 | -0.816%
COc1cccc(OC)c1OCCCCN1CCCC1 | 4.67%
CCn1cc(C2=NC(CCSC)CO2)c2ccccc21 (centres unmarked) | 12%
O=C(c1ccc([N+](=O)[O-])cc1)N1CCN(Cc2ccccc2)CC1 | -28.7%
Cc1ccc(C)c(CN2C(=O)CSc3ccc(C(=O)NCC(C)CN4CCC(C)CC4)cc32)c1 (centres unmarked) | -70.4%
COc1ccc(OCC(O)COc2ccc(C(=O)O)cc2)cc1 (centres unmarked) | 8.21%

SMILES | hERG current change (%, negative = inhibition) at 1uM
COC(=O)CC1NCCc2cc(OC)c(OC)cc21 (centres unmarked) | 5.12%
COc1ccc(NC(=S)N2CCNC(=O)C2CC(=O)Nc2cccc(Cl)c2C)cc1 (centres unmarked) | -5.98%
COc1ccc(CC(=O)Oc2cc(C)[nH]c(=O)c2[N+](=O)[O-])cc1 | 4.19%
O=C(CN1CCN(Cc2ccc(F)cc2)CC1)Nc1nc2ccccc2s1 | -54%
Cc1c(C(=O)c2ccccc2)c(=O)n(C)c(=O)n1C | 9.65%
CCOC(=O)c1sc2nc(C)nc(N3CCCCC3C)c2c1C (centres unmarked) | -5.1%
COc1ccc(CCN(C)C/C=C/c2ccccc2[N+](=O)[O-])cc1OC | -54.3%
Cc1ccccc1OCCC(=O)Nc1ccc(F)c(Cl)c1 | 13.7%
COc1ccc(N2C(=O)C(Cl)=C(Nc3ccccc3OC)C2=O)cc1 | 2.56%
CC(C)Cn1cc(C(=O)N2CCC3(CC2)OCCO3)c2c3ccccc3n(C)c2c1=O | -1.15%
CCN1C(=O)/C(=C/c2ccc(N(CC)CC)cc2OC)C(=O)NC1=S | 5.05%
CC(=O)Nc1ccc(S(=O)(=O)N2CCN(C34CC5CC(CC(C5)C3)C4)CC2)cc1 | 3.31%
c1ccc(CCn2c(SCc3ccccc3)nnc2-c2ccncc2)cc1 | -12.4%
Cc1cccn2c(=O)c3cc(C(=O)NC4CCCC4)c(=N)n(C4CCCCC4)c3nc12 | -81.9%
CC(c1ccccc1)C1CC(=O)N(CC(=O)O)C1=O (centres unmarked) | 16.2%
CC12CCC(=O)N1C(C(=O)OCC(=O)Nc1cccc(S(=O)(=O)N3CCCCCC3)c1)CS2 (centres unmarked) | -51.9%
O=C(O)c1ccc2c(=O)[nH]c(CN3CCOCC3)nc2c1 | 15.6%
O=C(CSc1ccc2nnc(-c3ccccc3)n2n1)NCc1ccc2c(c1)OCO2 | -71%
Cc1nn(C)c(Cl)c1CN1CCC(CO)(CCOc2ccccc2)CC1 | -12.9%
COc1ccc(NC(=O)c2cc([N+](=O)[O-])ccc2NC(=O)CNCc2ccccn2)c(OC)c1 | 9.51%
